This is a sample that favours compounds with a hit; in the whole collection about 10% have one here.
Luciferase inh: Firefly luciferase inhibition profiling of diverse chemical library using quantitative high-throughput screening | Luciferin 4-monooxygenase (Photinus pyralis), P08659 | 76,000 tested, 2.5% active | purified P. pyralis luciferase, luminescence, biochemical | AID 1347043, 2019 | Potency, µM (top dose mostly 115 µM), usual class: inhibitors; note: nearly all actives have a fitted effect of over 65% in size
Target sequence (P08659 whole entry, looked up): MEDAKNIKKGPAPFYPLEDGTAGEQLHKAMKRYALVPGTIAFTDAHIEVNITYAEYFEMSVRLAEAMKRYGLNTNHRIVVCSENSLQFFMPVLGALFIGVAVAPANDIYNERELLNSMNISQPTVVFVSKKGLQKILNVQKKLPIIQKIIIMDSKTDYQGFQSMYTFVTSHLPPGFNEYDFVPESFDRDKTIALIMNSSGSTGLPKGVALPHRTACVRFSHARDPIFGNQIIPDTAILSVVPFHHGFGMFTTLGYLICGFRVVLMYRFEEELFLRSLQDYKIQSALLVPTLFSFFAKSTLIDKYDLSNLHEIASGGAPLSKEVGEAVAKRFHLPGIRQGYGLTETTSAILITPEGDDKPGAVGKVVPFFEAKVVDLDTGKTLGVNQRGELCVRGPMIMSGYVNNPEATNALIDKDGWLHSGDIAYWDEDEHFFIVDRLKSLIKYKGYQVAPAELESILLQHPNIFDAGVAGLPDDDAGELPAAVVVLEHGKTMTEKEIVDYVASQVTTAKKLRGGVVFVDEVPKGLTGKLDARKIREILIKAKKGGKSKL
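Purified P. pyralis luciferase (10nM final) in 50mM Tris acetate pH 7.5, 10mM Mg acetate, 0.01% Tween-20, 0.05% BSA with 10uM D-luciferin and 10uM ATP. Compounds titrated qHTS. Luminescence imaged on CCD.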
HEK293 tox: Cytotoxic Profiling in HEK 293 Cell Line of Diverse Libraries Using Quantitative High-Throughput Screening; HEK 293 viability, ATP luminescence (CellTiter-Glo), 48-72 h; Potency, µM (top dose mostly 115 µM), most hits filed as inhibitors; 94,000 tested, 6.6% active; AID 1345083, 2018; note: nearly all actives have a fitted effect of over 60% in size
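Pintool-delivered compounds were incubated with HEK 293 cells (250 cells/well) at 37 degree Celsius for 48 or 72 hr. ATP-dependent luminescence (CellTiter-Glo) then reported remaining viable cells.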
GPT2 inh: Primary qHTS assay for inhibitors of Glutamate pyruvate transaminase 2 (GPT2); Recombinant GPT2, coupled pyruvate oxidase/HRP Amplex Red fluorescence; 100,000 tested, 0.25% active; Alanine aminotransferase 2 (Homo sapiens), Q8TD30; Potency, µM (top dose mostly 57.7 µM), actives largely listed as inhibitors; note: nearly all actives have a fitted effect of over 60% in size
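Recombinant GPT2 (10ng/uL) with 250uM a-KG and 2mM L-alanine, 30 min at room temperature, in HEPES pH 7.5 buffer. Pyruvate detected by pyruvate oxidase/HRP/Amplex Red fluorescence after 30 min in the dark; AOA (50uM) as positive control.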
NPR1 antag: Natriuretic polypeptide receptor (hNpr1) antagonism - Primary qHTS; Potency, µM (highest dose often 46.3 µM), hits mostly inhibitors; HEK293 hNpr1 GloSensor cGMP, ANP-stimulated luminescence; 76,000 tested, 1.6% active; Atrial natriuretic peptide receptor 1 (Homo sapiens), P16066; calls by dose curve; note: nearly all actives have a fitted effect of over 60% in size
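Compound pre-incubated 30 min at room temperature on GloSensor-loaded HEK293 cells stably carrying hNpr1 and the pGS-40F cGMP biosensor. Stimulation uses hNppA at 0.1 nM final; luminescence is taken at baseline and 20 min post-agonist.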
3T3 cytotox: Cytotoxic Profiling in NIH 3T3 Cell Line of Diverse Libraries Using Quantitative High-Throughput Screening. NIH 3T3 viability, CellTiter-Glo ATP luminescence, 48-72 h. Potency, µM (titrated, usually from 96.7 µM), most hits filed as inhibitors. 94,000 tested, 4.3% active; note: nearly all actives have a fitted effect of over 55% in size
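Cytotoxicity is measured as loss of cellular ATP: NIH 3T3 cells (400/well) are exposed to compound for 48 or 72 hr at 37 °C, then CellTiter-Glo luminescence is imaged after 10 min at room temperature.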
Hits are given with their value; . = inactive; ? = inconclusive; / = no result shown; ! = not confirmed by another sample. Unless noted, calls come from the whole dose curve; as a rule, active = well fitted curve in the direction sought with a large enough effect; inconclusive = small, poorly fitted or top-dose-only effect, or another doubt; inactive = no such curve, though single readings can be large; an effect the other way counts as inactive or inconclusive.

SMILES	Luciferase inh	HEK293 tox	GPT2 inh	NPR1 antag	3T3 cytotox
CN(C(=O)[C@@H]1C[C@@H](c2ccc(F)cc2)N([S+](=O)([O-])c2ccccc2)C1)c1ccccc1	.	?	.	.	35.5µM
C[C@H]1CCCN1C(=O)c1nnc(CNCCCn2ccnc2)n1-c1ccccc1	.	.	.	.	?
O=C(C[C@@H]1CCNC[C@@H]1Cc1cc(-c2ccc(F)cc2)on1)NCc1cccnc1	.	.	.	.	.
CN1c2cc(C(=O)Nc3ccc(Cl)cc3)ccc2C(=O)N2CCCCC21 (stereo not drawn)	?	?	.	.	?
COCC[C@]1(O)CCN(C(=O)c2csc(CN(C)C)n2)C[C@H]1C	.	.	.	.	.
Cc1ccc(Cn2cccc2-c2nc(-c3ccc(F)cc3)no2)cc1	?	.	.	.	.
COc1ccccc1C(=O)NC1CCN(Cc2cccc(-c3cccs3)c2)CC1	/	22µM!	.	/	32µM!
Cc1noc(-c2ccccc2Cl)c1C(=O)NCCCc1ccccc1	.	45µM	.	.	?
COc1cccc(-c2ccc(C(=O)N3CCC(C(=O)NCCc4ccc(F)cc4)CC3)cc2)c1	/	?	.	/	?
CCCn1c(C)cnc1CC1CCN(C(=O)c2ccc(OC)cc2OC)CC1	.	?	.	.	.
COCCNC(=O)c1coc(COc2ccc3c(c2)C(c2ccc(F)cc2)N(C(=O)C(C)C)CC3)n1 (stereo not drawn)	.	8.91µM	.	.	.
O=C(c1ccc(Cl)cc1)N1CCOCC2(CN(Cc3ccccc3)C2)C1	.	.	.	.	3.2µM
COc1ccccc1C(=O)N1CCN(C(=O)c2nc3cccnc3n(-c3ccccc3OC)c2=O)CC1	/	.	.	/	.
O=C(C1CCCC1)N1CCCC(n2cc(-c3nc(-c4ccccc4)no3)nn2)C1 (stereo not drawn)	?	?	.	13µM	?
CN1c2cc(C(=O)Nc3ccc(F)c(Cl)c3)ccc2C(=O)N2CCCCCC21 (stereo not drawn)	?	?	.	.	.
CC1=C(C(=O)OC(C)C)C(c2ccc(C)cc2)N2C(CC(=O)N(C)Cc3ccco3)=CSC2=N1 (stereo not drawn)	.	?	.	.	?
COc1ccccc1-c1cnc(NCc2ccccc2)c2c1CCO2	.	?	?	.	25µM
COCCn1nnnc1C1CC2(CCOCC2)C(=O)N1Cc1ccc(C(F)(F)F)cc1 (stereo not drawn)	/	.	.	/	.
O=C(CN1C(=O)COc2ccc(C(=O)COc3ccc(Cl)cc3F)cc21)NC1CCCCC1	.	28.2µM	.	.	?
O=C(Nc1cc(-c2cccnc2)nn1-c1ccccc1)c1cccc(Br)c1	/	50µM	.	/	?
COCC1CN(C2CCC2)CC12CCN(C(=O)c1ccc(C#N)cc1)CC2 (stereo not drawn)	/	.	.	/	.
CC1(C)CNC(=O)c2nc(CCSCc3ccco3)[nH]c2C1	.	.	.	.	.
COc1ccc(F)cc1-c1ccc(CN2CCCCC2C(=O)NCc2cccnc2)cc1 (stereo not drawn)	/	50µM	/	/	?
CCN1c2cc(C(=O)N3CCN(c4ccc(F)cc4)CC3)ccc2C(=O)N2CCCCC21 (stereo not drawn)	.	45µM	.	.	.
O=C(c1ccc2c(c1)OCO2)N1CCCC(n2cc(-c3nc(-c4ccccc4)no3)nn2)C1 (stereo not drawn)	?	?	.	11µM	?
SMILES	Luciferase inh	HEK293 tox	GPT2 inh	NPR1 antag	3T3 cytotox
C=CCN1C[C@@H]2C[C@@H](C(=O)NC)N(C(=O)c3ccc(-c4cccs4)s3)c3cccc(c32)C1=O	/	.	.	/	?
CO[C@H]1CN(C2CCN(C(=O)CCC3CCCC3)CC2)[C@H]1c1cccnc1	/	?	?	/	.
CC(C)NC(=O)NC[C@H]1O[C@H](Cc2cc(COc3ccccc3)on2)CC[C@@H]1O	.	.	.	.	.
O=C(Cc1ccccn1)N1CCC2(CC1)CC(c1cccc(C(F)(F)F)c1)=NO2	/	?	/	/	.
CN(C)c1cc(=O)c2ccnc(Nc3ccccn3)c2o1	.	.	?	.	71µM
COc1cccc([S+](=O)([O-])N2CCC(N3C(=O)c4c(c(C)nn4-c4ccccc4)C3C)CC2)c1 (stereo not drawn)	/	.	/	/	.
COc1ccccc1-c1ccc(CN2CCCCC2C(=O)NCc2ccc(F)cc2F)cc1 (stereo not drawn)	/	20µM	/	/	?
O=C(COc1ccccc1)N1CCC(c2n[nH]c(=O)n2Cc2ccc(F)cc2)CC1	.	?	.	.	28µM
CN(C)CCNC(=O)c1nc2nc(-c3ccccc3)c(-c3cccc(Cl)c3)cc2n1C	.	28µM	.	.	10µM
Cn1ncc2c(C(=O)N3CCN(Cc4ccccc4)CC3)cc(-c3ccc(Cl)cc3Cl)nc21	/	40µM	.	/	?
COc1ccc(CC(=O)N2CCC(c3n[nH]c(=O)n3-c3ccc(C)cc3)CC2)cc1Cl	.	.	.	.	?
O=C(Nc1nccs1)[C@@H]1C[C@@H](c2ccc(F)cc2)N(Cc2ccccc2)C1	.	40µM	.	?	?
O=C(NCCc1ccc(Cl)cc1Cl)C1CNCCO1 (stereo not drawn)	.	.	.	.	.
O[C@H]1[C@H](NCC2CCCCC2)[C@H]2CO[C@H](O2)[C@@H]1N1CCC(Cc2ccccc2)CC1	.	39.8µM	.	.	31.6µM
O=C(CCn1ccn2nc3c(c2c1=O)CCCC3)Nc1ccc2c(c1)OCO2	?	?	.	.	.
COC(=O)[C@@H]1Cc2c([nH]c3ccccc23)[C@H]2C[C@@H](NC(C)C)C[C@@H](c3ccc(C)cc3)N21	.	35µM	.	.	40µM
CCC(C(=O)NC1CCN(c2cc(-c3ccc(OC)cc3)[nH]n2)CC1)c1ccccc1 (stereo not drawn)	.	?	.	.	?
Cc1ccc(CNC(=O)C2CCCN(C3CCN(C(=O)C4CC4)CC3)C2)cc1F (stereo not drawn)	.	.	.	.	.
COc1ccc(-c2cc(C(=O)NCC(C)C)c3c(C4CCCN4)nn(C)c3n2)cc1 (stereo not drawn)	/	?	.	/	32µM
COc1ccc(-c2cc(N3CCC(NC(=O)c4ccc5c(c4)OCO5)C3)n[nH]2)cc1 (stereo not drawn)	.	79µM	.	.	?
CC(C)(C)c1ccc(-c2cc(C[C@H]3CNCC[C@H]3CC(=O)NCc3ccc(F)cc3)no2)cc1	.	28.2µM	.	.	25.1µM
CCOc1ccc(NC(=O)N2[C@@H]3CC[C@H]2CC(NC(=O)c2ccc(F)cc2)C3)cc1 (stereo partly drawn)	/	?	.	/	?

High-throughput results from PubChem BioAssay.
